Experimental data published in ChEMBL document CHEMBL3988442, “University of Dundee, Small-Polar-MMV Screening Library” (2021).
In all, about 48,000 compounds went through this assay and about 13,000 (27%) showed an effect of 50% or more. The list shows a part of the results.

Each molecule was assayed on Wolbachia pipientis (assay: Anti-Wolbachia Cell-Based Screen). Details: 5 µM.
Assay type: functional
Parameters: scale not given: in the data most compounds retested in dose-response had high values

In order of falling “Percent Effect” value:
1. Cc1cccc(NC(=O)c2sc(C)nc2C)n1  165.1%
2. CC(C)(C)OC(=O)N1CCN(S(C)(=O)=O)C2(CCCCC2)C1  138.8%
3. Cc1ccc(CC(=O)Nc2cc(C(C)C)n[nH]2)cn1  129.4%
4. CCCc1nc(C)c(C(=O)Nc2cccc(C)n2)s1  125.8%
5. CN(C)S(=O)(=O)N1CCN(C(=O)OC(C)(C)C)CC12CCCCC2  120.5%
6. O=C(NC1CCCCC1)c1cc(Br)cnc1N1CCCCC1  116.3%
7. CC(=O)Nc1ccc2c(c1)CN(C(=O)c1ccco1)CC2  113.8%
8. O=C(NC[C@@H]1CCCO1)c1cc(Br)cnc1N1CCCCC1  112.6%
9. CC(C)c1cc(NC(=O)c2ccc([S+]([O-])C(C)C)cc2)[nH]n1 (stereo not drawn)  112.1%
10. CCn1c2c(ccc1=O)CC(NCc1cnn(C)c1)CC2 (stereo not drawn)  111.7%
11. Oc1cccc(CN2CCN(C3CCc4ccccc4C3)CC2)c1 (stereo not drawn)  111.6%
12. CC(C)(C)OC(=O)N1CCN(S(=O)(=O)CCCC#N)C2(CCCCC2)C1  111.4%
13. CC(C)c1cc(NC(=O)c2cccnc2)[nH]n1  108.7%
14. CCOc1ccc(NC(=O)c2cc3c([nH]c2=O)CCC3)cc1  108.3%
15. Cn1cc(CNC2CCc3c(ccc(=O)n3C)C2)cn1 (stereo not drawn)  106.3%
16. COc1ccc(CN2CCN(C3CCc4ccccc4C3)CC2)cc1O (stereo not drawn)  105.5%
17. COCC(=O)Nc1ccc2c(c1)CN(C(=O)c1ccco1)CC2  105.1%
18. Cc1cnn(CC2CCCCN2Cc2ncc(C(C)(C)C)o2)c1 (stereo not drawn)  103.7%
19. CC(C)c1cc(NC(=O)c2ccncc2)[nH]n1  102.9%
20. CO[C@@H]1CCN(c2nnc(C)s2)C[C@@H]1Cc1cccc(C)c1.O=C(O)C(F)(F)F  98.33%
21. COc1cc(O)ccc1CN1CCN(C2CCc3ccccc3C2)CC1 (stereo not drawn)  95.73%
22. COCCn1c2c(ccc1=O)CC(NCc1cnn(C)c1)CC2 (stereo not drawn)  90.26%
23. CCC1CCCCN1Cc1ncc(C(C)(C)C)o1 (stereo not drawn)  88.88%
24. O=C(NCC1CC1)c1cc(Br)cnc1N1CCCCC1  74.44%
25. CO[C@H]1CCN(c2nnc(C)s2)C[C@@H]1Cc1cccc(C)c1.O=C(O)C(F)(F)F  71.03%
26. Cc1cnn(CC2CCCCN2Cc2cc(C)on2)c1 (stereo not drawn)  27.16%
27. O=C(c1cnc(NCC2CCCO2)c(Cl)c1)N1CCCCC1 (stereo not drawn)  21.16%
28. CCC(=O)Nc1ccc2c(c1)CN(C(=O)c1ccco1)CC2  20.51%
29. CCc1c(C(=O)N2CCOC(C)(C)C2)cnn1-c1ccccn1  19.62%
30. CCCc1nc(C)c(C(=O)NCc2ccc(C)n2C)s1  17.26%
31. CCOc1ccc(NC(=O)c2cnc(N3CCCC3)nc2C)cc1  17.2%
32. Cc1ccc2c(n1)N(CCN(C)C)CCN(C(=O)c1ccco1)C2  15.51%
33. COc1ccc(CNC2CCN(c3ccccc3)C2)cc1O (stereo not drawn)  14.8%
34. CCN1CCCC(CN2CCn3nc(CNC(=O)N(C)C)cc3C2)C1 (stereo not drawn)  11.32%
35. CC(SCCNS(=O)(=O)c1cnn(C)c1)c1cccs1 (stereo not drawn)  10.16%
36. Cc1cnc(NC2CCc3c(ccc(=O)n3C)C2)nc1 (stereo not drawn)  9.132%
37. Cc1nn(C(C)C)c(C)c1NC(=O)c1ccncc1  7.79%
38. Cc1cc(NC(=O)c2ccc(N3CCOCC3)c(C)c2)[nH]n1  7.693%
39. Cc1cc(C)c(CCNC(=O)CN2CCCN(C(N)=O)CC2)c(C)c1  7.662%
40. CCn1nc(C)c(CCn2ccnc2-c2cc3n(n2)CCNC3)c1C  7.532%
41. CC(C)c1cc(NCC2(Cn3cccn3)CC2)nc(N)n1  7.043%
42. O=C(NC1CC1)N1CC[C@H]2[C@H]1CCN2c1nncs1.O=C(O)C(F)(F)F  6.883%
43. CN(C)CCCN(C)C1CCN(c2cccc(-c3cscn3)c2)CC1  6.682%
44. Cn1cc(CCCN2CCN(Cc3cccc(O)c3)CC2)cn1  5.998%
45. CC(=O)N1CCC2(CCN(C(=O)c3ccc(C)c(C(F)(F)F)c3)CC2)C1  5.655%
46. CC(C)(C)c1cnc(CN2CCCC2Cn2cccn2)o1 (stereo not drawn)  3.93%
47. CNc1ncc(CN(C)C(=O)c2cccc(CC3CCNCC3)c2)cn1  3.587%
48. Cn1c(=O)oc2ccc(NC(=O)N3CCc4ccccc4C3)cc21  3.021%
49. COc1ccc(-c2ccc(C(=O)NS(C)(=O)=O)c(F)c2)c(F)c1  2.644%
50. O=C(c1cnc(NCC2CCCO2)c(Cl)c1)N1CCOCC1 (stereo not drawn)  2.383%
51. CCN(Cc1ccc2c(c1)OCCO2)C(=O)NC(C)Cn1ccnc1 (stereo not drawn)  1.976%
52. Cc1nc(C)c(C(=O)Nc2cc(N3CCC(C)CC3)ncn2)s1  1.923%
53. O=C(NS(=O)(=O)c1cccc(C(F)(F)F)c1)c1cnsn1  1.908%
54. Cn1nc2c(cc1=O)CN(CC1CCCCO1)CC2 (stereo not drawn)  1.26%
55. O=C(NC1CCN(c2ncccn2)CC1)c1cc2c(cc1O)CCCC2  1.017%
56. CS(=O)(=O)N1CCCC12CCCN(C(=O)c1ccnnc1)C2 (stereo not drawn)  0.7841%
57. CC(CO)N1CCN(C(=O)OC(C)(C)C)CC1 (stereo not drawn)  -0.0103%
58. O=C(NCC1CCCCC1)c1nnn(-c2ccc(Br)cc2)n1  -0.9526%
59. CC(C)c1cc(NC(=O)c2ccc(NC3CC3)nc2)[nH]n1  -1.016%
60. Cc1ccc(C(=O)Nc2cc(C(C)C)n[nH]2)cn1  -1.048%
61. COCC(O)CN(C)C(=O)c1cccc(-c2csc(C)n2)c1 (stereo not drawn)  -1.754%
62. CC(C)c1cc(NC(=O)c2ccc(C(=O)NC(C)(C)C)cc2)[nH]n1  -2.024%
63. Cc1nc(C)c(C(=O)NCCNC(=O)Cc2cccc(F)c2)s1  -2.44%
64. COc1ccc(N(C(=O)Cc2ccc(C)nc2)C(C)C)cc1F  -2.597%
65. CC(CN1CCOCC1)NC1CCN(Cc2cccc(O)c2)CC1 (stereo not drawn)  -2.88%
66. CC(C)(C)c1cnc(CN2CCC[C@H]2CO)o1  -3.159%
67. NC(=O)c1ccc(N2CCN(Cc3c(Cl)cncc3Cl)CC2)nc1  -3.438%
68. Cc1ccnn1CC(=O)N1CCN(C2CCc3ccccc3C2)CC1 (stereo not drawn)  -4.494%
69. CCc1cnc(NC2CCc3c(ccc(=O)n3C)C2)nc1 (stereo not drawn)  -4.602%
70. COc1ccc(CN2CCCC(Nc3cccc(F)c3)C2)cc1O (stereo not drawn)  -4.671%
71. COc1ccc(Br)c(C(=O)NCC2CCN(S(=O)(=O)C3CC3)CC2)c1  -4.78%
72. Cc1cccc(CO[C@H]2CN(c3nnc(C)s3)[C@@H]3CCCO[C@H]23)n1.O=C(O)C(F)(F)F.O=C(O)C(F)(F)F  -4.881%
73. Cc1cnc(NC2CCc3c(ccc(=O)n3CC3CC3)C2)nc1 (stereo not drawn)  -5.786%
74. O=c1ccc2c(n1Cc1cccnc1)CCC(NCc1cccnc1)C2 (stereo not drawn)  -5.878%
75. Cc1ccc([C@@H]2CN(C(=O)c3cc(C)no3)C[C@H]2NC(=O)C2CC2)cc1  -6.322%
76. CCc1nc2c(N3CCC4(CC3)CC(=O)N(CC)C4)ncnc2o1  -6.459%
77. Cc1cc(C)n(Cc2cccc(C(=O)N(CCC#N)CCC#N)c2)n1  -7.761%
78. CC(CC#N)N1CCN(C(=O)OC(C)(C)C)CC1 (stereo not drawn)  -8.127%
79. O=C(NC1CC1)c1cnc(-c2noc3cc(N4CCCCC4)ccc23)s1  -8.879%
80. CCOC(=O)c1ccc(NC(=O)c2cc3c([nH]c2=O)CCCC3)cc1  -8.889%
81. N#Cc1ccccc1C(=O)N1C[C@@H](CN2CCCCC2)[C@@H](CO)C1  -9.135%
82. O=C(Nc1ccccc1)[C@H]1O[C@H](CCN2CCCCC2)CC[C@@H]1O  -9.518%
83. COc1ccc(C2CCN(S(=O)(=O)CCCC#N)CC2)cc1  -10.18%
84. CC1(C)CC(N2Cc3nc(N)ncc3C2=O)CC(C)(C)N1  -10.52%
85. CC(C)(C)OC(=O)N1CCC(NC2CC2)CC1  -10.91%
86. CC(C)c1nnc2n1CCN(C(=O)c1cccc(OCC(N)=O)c1)C2  -10.94%
87. Cn1cc(-c2csc(CN3CCOCC3)n2)cn1  -11.66%
88. CCCc1nc(C)c(C(=O)NS(=O)(=O)c2cccnc2)s1  -11.93%
89. Cc1cccc(NCCOc2cccc(C#N)c2)c1C(N)=O  -11.96%
90. CC(C)(C)OC(=O)NC1(c2noc(-c3ccoc3)n2)CCC1  -12.02%
91. Cc1cc(NC(=O)c2ccc(N3CCOCC3)cc2)[nH]n1  -12.35%
92. CS(=O)(=O)N1CCCC12CCCN(C(=O)c1ccncc1)C2 (stereo not drawn)  -13.2%
93. COc1ccc(CN2CCC(O)CC2)c(OC)c1  -14.46%
94. Cc1ccc(CC(=O)NCC(O)c2ccc(Cl)cc2Cl)cn1 (stereo not drawn)  -14.52%
95. COc1cc(N2C[C@H]3CN(CCN4CCCC4)C(=O)[C@H]3C2)ncn1  -15.15%
96. CCC1CCCCN1Cc1ncc(-c2ccc(OC)cc2)o1 (stereo not drawn)  -15.61%
97. CN(C)C(=O)Cn1c2c(ccc1=O)CC(NCc1cccnc1)CC2 (stereo not drawn)  -16.54%
98. CO[C@@H]1CCN(Cc2nccs2)C[C@@H]1Cc1cccc(C)c1.O=C(O)C(F)(F)F  -16.54%
99. O=C(CNc1cc(Br)ccc1Br)NC1CCS(=O)(=O)C1 (stereo not drawn)  -18.44%
100. COc1cccc2c1N(CC(=O)Nc1ccc(Br)cn1)CCC2  -18.77%
101. Cc1n[nH]cc1CNc1ccc2c(c1)CN(C(=O)OC(C)(C)C)CC2  -19.63%
102. Cc1ncsc1CN1C[C@@H]2COC[C@]2(C(=O)NC(C)C)C1.O=C(O)C(F)(F)F  -19.77%
103. COCCn1c2c(ccc1=O)CC(NC(=O)c1cscn1)CC2 (stereo not drawn)  -30.94%
